Experimental data: the supplement of paper PMC9844399
Structures can show the parent of a compound that is named as a salt. Unmarked numbers belong to inactive results.

system: HeLa; test: MALAT1 nuclear FISH intensity, robust Z-score vs DMSO; higher = more nuclear MALAT1 lncRNA, active = -3 or less; conditions: 10 µM; 6 h
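Note: High-content confocal imaging of branched-DNA amplified FISH in 384-well plates, Hoechst-defined nuclei, score is well value minus plate DMSO median over DMSO robust SD, four wells per compound.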

Point of comparison: CC/C=C\C/C=C\C/C=C\CCCCCCCCCC(=O)O [Eicosatrienoic acid (20:3 n-3)], “MALAT1 nuclear FISH intensity” value 1.31. Against it:
- CCc1cccc2c3c([nH]c12)C(CC)(CC(=O)O)OCC3 (configuration not stated) [Etodolac] — lower, -0.647
- Cc1[nH]c2ccccc2c1CCNC(=O)c1ccccc1F — lower, -0.887
- C[C@H](N[C@@H](CCc1ccccc1)C(=O)O)C(=O)N1CCC[C@H]1C(=O)O [Enalaprilat Maleate] — lower, -0.501
- C=CC[N+]1([C@H]2C[C@H]3[C@@H]4CC[C@H]5C[C@H](O)[C@@H](N6CCOCC6)C[C@]5(C)[C@H]4CC[C@]3(C)[C@H]2OC(C)=O)CCCC1 [Rocuronium Bromide] — lower, -0.874
- CC(S)C(=O)NCC(=O)O (configuration not stated) [Tiopronin] — higher, 1.65
- C[C@H]1C[C@@H]2[C@H]([C@@H](O)C[C@@]3(C)[C@H]2CC[C@]3(O)C(=O)CO)[C@@]2(C)C=CC(=O)C=C12 [Methylprednisolone] — higher, 2.03
- COc1cc2nc(N3CCN(C(=O)C4COc5ccccc5O4)CC3)nc(N)c2cc1OC (configuration not stated) [Doxazosin Mesylate] — lower, 0.289
- CO[C@H]1/C=C/O[C@@]2(C)Oc3c(C)c(O)c4c(O)c(c(/C=N/N5CCN(C)CC5)c(O)c4c3C2=O)NC(=O)/C(C)=C\C=C\[C@H](C)[C@H](O)[C@@H](C)[C@@H](O)[C@@H](C)[C@H](OC(C)=O)[C@@H]1C [Rifampicin] — lower, 1.11
- CC(=O)N[C@@H](CSC/C=C(\C)CCC=C(C)C)C(=O)O [N-Acetyl-S-geranyl-L-cysteine] — lower, 0.4
- CCC(=O)O[C@]1(C(=O)SCF)[C@H](C)C[C@H]2[C@@H]3C[C@H](F)C4=CC(=O)C=C[C@]4(C)[C@@]3(F)[C@@H](O)C[C@@]21C [Fluticasone Propionate] — higher, 1.52
- CCCCS(=O)(=O)N[C@@H](Cc1ccc(OCCCCC2CCNCC2)cc1)C(=O)O — lower, 0.916
